From ChEMBL document CHEMBL3988442, “University of Dundee, Small-Polar-MMV Screening Library” (2021) come the findings set out here.

Assay [1] has as its target T1, Aspartate--tRNA(Asp/Asn) ligase (Mycobacterium tuberculosis (strain ATCC 25618 / H37Rv)) (UniProt P9WFW3). Further: in the data most compounds retested in dose-response had high values.
T1 sequence (whole entry): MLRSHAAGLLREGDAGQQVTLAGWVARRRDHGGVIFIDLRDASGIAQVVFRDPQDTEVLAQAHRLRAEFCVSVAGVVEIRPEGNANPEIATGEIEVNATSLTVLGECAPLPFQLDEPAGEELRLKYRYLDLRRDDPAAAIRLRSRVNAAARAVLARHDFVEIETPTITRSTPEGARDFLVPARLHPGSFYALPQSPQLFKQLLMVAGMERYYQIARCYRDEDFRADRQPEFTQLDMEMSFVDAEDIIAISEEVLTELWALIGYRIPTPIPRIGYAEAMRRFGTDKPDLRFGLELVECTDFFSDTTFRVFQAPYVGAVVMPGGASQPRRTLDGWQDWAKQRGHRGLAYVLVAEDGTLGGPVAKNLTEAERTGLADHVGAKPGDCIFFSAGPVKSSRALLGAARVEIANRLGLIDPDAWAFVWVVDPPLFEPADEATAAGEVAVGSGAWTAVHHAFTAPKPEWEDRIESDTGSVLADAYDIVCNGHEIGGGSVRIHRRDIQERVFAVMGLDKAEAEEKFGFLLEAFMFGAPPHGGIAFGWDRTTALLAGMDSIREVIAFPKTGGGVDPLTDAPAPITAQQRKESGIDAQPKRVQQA
Nature of the assay: Assay for Asp RNA synthetase-1 from Mycobacterium tuberculosis. In kind it is functional. Also noted: scale not given: direction of the effect not stated beside the values. The note with it: 30 µM.

For assay [2], the target named is Shiga toxin 2 (Escherichia coli O157:H7) (UniProt P09385+P09386). Nature of the assay: E. coli 0.157:H7 Shiga Toxin SOP - stx2 screening assay. Also noted: scale not given: direction of the effect not stated beside the values. The format is functional. Conditions: 30 µM.

Turning to `Cc1nc(CN2C(=O)CC[C@H]3[C@@H]2CCN3C(=O)c2ccsc2)cs1`, the figures for the Percent Effect in assay [1] and in assay [2] were -4.11% and -2.73%, respectively.

As for `Cc1cncc(C2CCCN(C(=O)c3c[nH]c(=O)[nH]c3=O)C2)n1` (stereo unspecified), the results for the Percent Effect in assay [1] and in assay [2] were 3.87% and 26.6%, respectively.

On to `COc1cccc2cc(CNC(C)(C)C(=O)N3CCC(O)CC3)oc12`, for which the figures for the Percent Effect in assay [1] and in assay [2] were -1.57% and 4.9%, respectively.

Turning to `O=S(=O)(C1CC1)N1C[C@H]2CCC[C@@]2(COc2ccccn2)C1`, the Percent Effect in assay [1] is 4.47%; in assay [2], -32.7%.

For the compound `Cc1ccc(C)c(CNC(=O)NC(C)(C(=O)O)c2ccco2)c1` (stereo unspecified), the results for the Percent Effect in assay [1] and in assay [2] were 4.16% and 17%, respectively.

Regarding `CCN1CCCC(CNC(=O)C2(c3cccc(Cl)c3)CC2)C1` (stereo unspecified), the Percent Effect in assay [1] is 4.29%; in assay [2], -31.2%.

As for `Cc1cccc(CN2C[C@@H]3COC[C@]3(CNC(=O)N3CCCC3)C2)n1`, the Percent Effect was 2.42% in assay [1] and 11.4% in assay [2].

For `Cc1cccc(N2CCN(CCNC(=O)C(C)n3cncn3)CC2)c1` (stereo unspecified), the Percent Effect in assay [1] came out at 2.75%; in assay [2], 15.6%.

With `CCCN(Cc1ccccc1)Cn1nc(C)c2c(C)onc2c1=O`, the Percent Effect came out at 9.28% in assay [1] and 6.54% in assay [2].

For `CCOc1ccccc1-c1noc(CN2CC(n3cccn3)C2)n1`, the Percent Effect was found to be 0.259% in assay [1] and 34.8% in assay [2].

As for `O=C(NCc1nn(-c2ccccc2)c2c1CCC2)N1CCSCC1`, the Percent Effect in assay [1] was -2.32%; in assay [2] it was 34%.

With `CC(=O)Nc1ccc(S(=O)(=O)NC(=O)CCC2CCCO2)cc1` (stereo unspecified), the Percent Effect in assay [1] was 2.52%; in assay [2], -2.77%.

For `O=C(CCN1CCCC1C1CCCCC1)N1CCc2sccc2C1` (stereo unspecified), the Percent Effect in assay [1] turned out to be 2.02%; in assay [2] it was 8.04%.

As for `CC(NC1CCN(CCS(C)(=O)=O)CC1)c1ccc(Cl)cc1` (stereo unspecified), the Percent Effect in assay [1] is 7.04%; in assay [2], -1.87%.

For the compound `NC(=O)CN1CCCN(C(=O)c2ccn(-c3cccc(F)c3)n2)CC1`, the Percent Effect in assay [1] is 5.51%; in assay [2], -6.78%.

In the case of `CCc1nc(CN(C)C2CCN(Cc3cnc(C)cn3)C2)no1` (stereo unspecified), the Percent Effect was 1.14% in assay [1] and -48.2% in assay [2].

As to `CC(C)NC(=O)N1CC[C@@H]2CN(Cc3cccc(Cl)c3)S(=O)(=O)[C@@H]2CC1`, the Percent Effect in assay [1] is 5.42%; in assay [2] it was -9.22%.

With `CS(=O)(=O)NC[C@H]1OC[C@@H]2CCN(Cc3ccc(F)cc3)C[C@@H]21`, the Percent Effect in assay [1] was 0.903%; in assay [2] it was -21.2%.
